Screens from PubChem.
This excerpt belongs to a sample that is enriched for hits.
CHX counter = Cycloheximide Counterscreen for Small Molecule Inhibitors of Shiga Toxin. AID 2314, 2010. cell reporter, cycloheximide protein synthesis inhibition counterscreen. 300,000 compounds, 12% hits. max response, %; in the data active = max response mostly above about 13%, no sharp cut-off; inactive = mostly below about 14%; also: read at 38.3 µM for the half of the compounds with a filed dose; 0% is about no effect
Shiga toxin inh = A qHTS for Small Molecule Inhibitors of Shiga Toxin. AID 2315, 2010. inhibition, % at 38.7 µM. 290,000 compounds, 9.2% hits. Vero cells, Shiga toxin protein synthesis inhibition reporter; in the data active = inhibition mostly above about 28%, no sharp cut-off; inactive = mostly below about 43%; also: 0% is about no effect
RE007 growth inh = qHTS Assay for Inhibitors of the HIV-1 protein Vpr | 360,000 compounds, 0.21% hits | AID 651644, 2012 | S. pombe RE007 Vpr strain, BacTiter-Glo ATP luminescence, 24 h | Potency, µM (series often up to 92.2 µM), inactives show top-dose activity change, negative = less growth, hits mostly inhibitors; active = well fitted falling curve with a large enough effect; inconclusive = small, poorly fitted or top-dose-only effect; inactive = no such curve, though single readings can be large or run the other way; also: potency is read from the fitted curve at half-maximal effect; % is scaled to controls: 0 for no effect and ±100 for the full control effect; nearly all actives have a fitted effect of over 50% in size
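Fission yeast RE007 carrying one integrated HIV-1 vpr copy, seeded at OD 0.01 in PMG+AL medium with 23 nL pinned compound. Grown 24 h at 30 degrees; viability read by BacTiter-Glo luminescence after 5 min.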
Giardia FBPA inh = qHTS Assay for Inhibitors of Fructose-1,6-bisphosphate Aldolase from Giardia Lamblia | purified Giardia FBPA | Potency, µM (doses to about 59.6 µM), inactives show top-dose activity, negative = inhibition, actives largely listed as inhibitors | 290,000 compounds, 0.71% hits | AID 2451, 2010; also: potency is read from the fitted curve at half-maximal effect; % is scaled to controls: 0 for no effect and ±100 for the full control effect; nearly all actives have a fitted effect of over 55% in size
Target sequence (A8B2U2 whole entry, looked up): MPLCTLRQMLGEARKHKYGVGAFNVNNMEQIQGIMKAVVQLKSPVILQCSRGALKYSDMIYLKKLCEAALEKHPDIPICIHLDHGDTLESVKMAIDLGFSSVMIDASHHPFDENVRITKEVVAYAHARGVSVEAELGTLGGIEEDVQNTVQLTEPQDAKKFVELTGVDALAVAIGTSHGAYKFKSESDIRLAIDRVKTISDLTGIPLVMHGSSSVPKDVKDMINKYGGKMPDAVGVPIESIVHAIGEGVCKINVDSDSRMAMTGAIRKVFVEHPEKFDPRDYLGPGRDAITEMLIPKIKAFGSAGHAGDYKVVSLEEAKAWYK
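40 nM FBPA preincubated 10 min at RT with compound (up to 57.5 uM final), then substrate plus GAPDH/TPI/NAD/arsenate coupling and diaphorase/resazurin added. Fluorescence read after 20 min at RT, 525/598 nm.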
LmPK inh = qHTS Assay for Inhibitors of Leishmania Mexicana Pyruvate Kinase (LmPK) | purified LmPK, Kinase-Glo ATP luminescence, 1 h | Potency, µM (series often up to 57.5 µM), inactives show at the top dose activity change, negative = inhibition, most hits filed as inhibitors | 290,000 compounds, 0.37% hits | AID 1721, 2009; also: potency is read from the fitted curve at half-maximal effect; % is scaled to controls: 0 for no effect and ±100 for the full control effect
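Purified LmPK (0.1 nM) with 0.5 mM PEP and 0.1 mM ADP in imidazole buffer pH 7.2 with MgCl2/KCl, 1 h at room temperature. ATP formed was read by luciferase luminescence and normalized to no-enzyme and uninhibited controls.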
Tb PYK inh = qHTS of Trypanosoma Brucei Inhibitors | pyruvate kinase (Trypanosoma brucei), Q57TT1 | TbPYK enzyme, Kinase-Glo Plus ATP luminescence, 45 min | Potency, µM (top dose mostly 76.8 µM), inactives show at the highest dose activity, negative = inhibition, usual class: inhibitors | 410,000 compounds, 0.12% hits; also: potency is read from the fitted curve at half-maximal effect; % is scaled to controls: 0 for no effect and ±100 for the full control effect; nearly all actives have a fitted effect of over 50% in size
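Glycolytic pyruvate kinase of T. brucei was incubated with substrate, test compound and 130 uM ADP for 45 minutes at room temperature. Luminescent Kinase-Glo Plus signal was measured after 10 minutes.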
The depositor's hits bear a star; ? = inconclusive; nt = no result shown. Unless noted, calls follow the shape of the dose curve; as a rule, active = well fitted curve in the direction sought with a large enough effect; inconclusive = small, poorly fitted or top-dose-only effect, or another doubt; inactive = no such curve, though single readings can be large; an effect the other way counts as inactive or inconclusive.

SMILES	CHX counter	Shiga toxin inh	RE007 growth inh	Giardia FBPA inh	LmPK inh	Tb PYK inh
CC1CCCC2(C1)NC(=S)c1c(sc3c1CCCC3)N2 (centres undefined)	15.0*	56.9	?	6.7%	-0.1%	-38.8%
CC(C)OC(=O)CSc1nc(N)c(C#N)cc1C#N	26.7*	42.4*	-10.2%	-2.4%	0.6%	-3.1%
COc1ccc(CNc2oc(/C=C/c3cccc(OC)c3)nc2C#N)cc1	nt	nt	nt	nt	nt	0.4%
COc1ccc(Cc2nc3ccc(C(=O)N(C)CCn4ccnc4)cc3o2)cc1OC	76.9*	62.7*	-21.3%	-1.5%	-2.8%	-2.5%
COc1cccc(CS(=O)(=O)c2nnnn2-c2ccc(F)cc2Br)c1	nt	nt	nt	-0.3%	nt	nt
Cc1ccc(N2CCN(/N=C/C(Cl)=C/c3ccccc3)CC2)cc1	11.7	31.6	-13.6%	-0.6%	5.3%	-21.1%
CC(C)(C)c1ccc(C(=O)N2CCC(c3nc4ccccc4o3)CC2)cc1	nt	nt	nt	nt	nt	2.9%
O=C(O)c1cccc(N/N=C/c2cn(-c3ccccc3)nc2-c2cccs2)c1	51.6*	149.9*	?	-4.9%	-3.0%	-11.7%
COc1ccc(C(=O)NCC(c2ccco2)S(=O)(=O)c2cccs2)cc1 (centres undefined)	nt	nt	nt	nt	nt	-0.6%
Cc1ccc(NC(=S)c2ccc(N(C)C)cc2)cc1	53.1*	78.3*	8.5%	0.3%	-4.9%	5.2%
CCOC(=O)CNC(=O)c1ccc2c(c1)OCCO2	45.9*	58.7*	6.0%	0.4%	-4.8%	-7.0%
COc1ccc(SCC(CC(C)C)N2CCN(CCc3ccccc3)CCC2=O)cc1 (centres undefined)	55.8*	56.9*	nt	-0.1%	nt	nt
Cc1ccc(NC2=C(NC(=O)c3ccccc3)C(=O)c3ccccc3C2=O)cc1Cl	1.8	0.0	?	?	7.08µM*	?
O=C(COc1ccccc1C(=O)Nc1ccccc1)c1ccc(Br)cc1	-1.2	-14.4	-11.6%	0.0%	2.0%	0.5%
CC(=O)O[C@H]1C[C@@H]2OC3C=C(C)CCC3(C)[C@@]1(C)[C@@]21CO1 (some centres undefined)	nt	nt	3.16µM*	nt	nt	-6.5%
c1ccc(OCCOCCN2CCOCC2)cc1	-2.1	-11.2	-15.3%	2.4%	-2.4%	-12.9%
CC(=O)N(C)c1ccc(NC(=O)/C=C/c2ccccc2Cl)cc1	80.4*	41.1*	0.4%	0.6%	0.6%	-2.1%
CCCCC(=O)N1CCN(c2nc3ccc(Cl)cc3s2)CC1	45.2*	43.1*	-16.5%	nt	-8.3%	-8.0%
CCN(Cc1ccccc1)C(=O)CCS(=O)(=O)c1cc(Br)cc2c1N(C(=O)C1CC1)CC2	nt	nt	nt	nt	nt	-9.2%
CC(=O)Nc1c(C)nn(-c2ccc(C)c(C)c2)c1C	3.1	-9.4	-5.9%	4.2%	-2.7%	-0.9%
O=C(Nc1ccccc1F)c1cccc(C(=O)Nc2ccccc2F)c1	13.9	19.4	6.6%	-0.3%	-6.2%	-3.4%
O=C(Cc1cccc(NC(=O)C2CCCN(C(=O)C3CCCCC3)C2)c1)Nc1cccc(C(=O)N2CCCC2)c1 (centres undefined)	nt	nt	-4.4%	nt	nt	-1.3%
Cc1ccc(CC(=O)Nc2cc([N+](=O)[O-])ccc2F)cc1	1.9	-13.4	-7.3%	2.6%	-4.7%	-8.8%
Cc1cccc(NC(=O)NNC(=O)c2nn(C)cc2Br)c1	11.5	20.1	24.5%	7.2%	-0.8%	1.6%
O=C(CNc1ccc(Br)cc1)c1ccc(O)cc1	38.7*	92.8*	-25.1%	0.8%	-1.8%	2.8%
SMILES	CHX counter	Shiga toxin inh	RE007 growth inh	Giardia FBPA inh	LmPK inh	Tb PYK inh
CCc1nnc(SCC(=O)Nc2cccc(C(F)(F)F)c2)c2cc3oc(C)cc3n12	nt	nt	nt	nt	nt	-9.6%
CC1CN(S(=O)(=O)c2cccc(C(=O)N3CCC(C(N)=O)CC3)c2)CC(C)O1 (centres undefined)	nt	nt	-4.0%	nt	nt	0.3%
N#Cc1ccccc1NC(=O)Nc1cccc(Cl)c1	-3.1	-13.7	-15.5%	-3.7%	-2.1%	0.6%
CCC(N=c1cc(-c2ccc(OC)c(OC)c2)oc2ccc(C)cc12)C(=O)O (centres undefined)	21.2*	16.4	9.7%	-9.8%	-2.3%	-6.4%
O=C(CSc1nc(N2CCOCC2)nc(N2CCOCC2)n1)Nc1ccccc1F	5.5	20.0	-4.8%	1.8%	3.9%	24.2%
Cc1ccc(CNC(=O)C2CCC(=O)N(CCc3cccc(F)c3)C2)s1 (centres undefined)	1.0	11.4	-5.5%	8.2%	-1.2%	-10.6%
N/C(=N\OC(=O)c1ccc(Br)cc1)c1ccncc1	45.3*	51.5*	-3.1%	5.1%	-25.5%	-10.0%
O=C(C1CC(c2ccc(F)cc2)=NO1)N1CCC2(CC1)OCCO2 (centres undefined)	45.1*	71.2*	2.3%	2.5%	5.0%	1.2%
O=C(Nc1cccc2nsnc12)c1ccc2c(c1)OCCO2	30.3*	108.1*	-5.1%	-17.2%	?	2.2%
CS(=O)(=O)Nc1ccc(-c2cn3c(n2)SCC3)cc1	15.1	33.0	3.9%	-16.5%	3.8%	-17.3%
CCOC(=O)C1(Cc2cccc(OC)c2)CCN(C2CCOCC2)CC1	33.2*	82.4*	0.7%	-14.6%	2.0%	-4.2%
Cc1cnc2c3c(cc(Cl)c2c1)-c1ccccc1S(=O)(=O)N3	72.7*	54.0*	nt	nt	nt	nt
Nc1c(Br)cc2oc(-c3ccccc3)nc2c1Br	17.8*	33.1	11.1%	1.6%	-4.4%	0.5%
CCC(C)NC(=O)c1ccccc1NC(=O)CN1C(=O)c2cccc3cccc1c23 (centres undefined)	nt	nt	nt	nt	nt	-4.4%
Cc1ccccc1CSc1nc2c([nH]c3ccccc32)c(=O)n1-c1ccccc1	nt	nt	nt	nt	nt	4.1%
CCOC(=O)Cc1cc(=O)n2[nH]c(-c3ccc(Cl)cc3)cc2n1	9.9	11.3	18.7%	-18.2%	-4.9%	1.7%
CCS(=O)(=O)c1ccc2oc(Nc3ccccc3Cl)nc2c1	44.6*	79.8*	-27.4%	nt	-20.7%	-15.2%
Cc1ccc(/C=N\NC(=O)COc2ccc(C)cc2[N+](=O)[O-])cc1	19.8	15.4	-9.7%	-1.2%	-3.6%	-0.1%
CC1(C)c2ccccc2-c2nc3ccccc3cc2C1O (centres undefined)	18.1*	15.9	-26.3%	-6.5%	-8.0%	-6.5%
Oc1ccccc1-c1cc(-c2ccccc2Cl)[nH]n1	25.4*	101.3*	?	26.9%	-28.2%	-2.9%
Cc1cccc(N2CCN(C(=O)c3cc(S(=O)(=O)N4CCOCC4)cn3C)CC2C)c1 (centres undefined)	-1.4	-5.5	2.2%	1.4%	3.3%	0.0%
Cc1cc(Nc2cccc(F)c2)nc(-c2ccccc2O)n1	14.2	24.9	-6.5%	1.0%	5.7%	-5.6%
Cc1cccc(-c2ncc(CN3CCN(CC(C)C)C(CCO)C3)cn2)c1 (centres undefined)	15.5	41.1*	-9.1%	-2.4%	-4.5%	4.5%
